Source: PubChem BioAssay (National Center for Advancing Translational Sciences (NCATS))
An excerpt weighted towards active compounds, which were near 21% of everything screened.
CHX counter: Cycloheximide Counterscreen for Small Molecule Inhibitors of Shiga Toxin; cell reporter, cycloheximide protein synthesis inhibition counterscreen; max response, %; 300,000 tested, 12% active; in the data active means max response mostly above about 13%, no sharp cut-off; inactive means mostly below about 14%; further: read at 38.3 µM for the half of the compounds with a filed dose; 0% is about no effect
Shiga inhibitor: A qHTS for Small Molecule Inhibitors of Shiga Toxin | inhibition, % at 38.7 µM | Vero cells, Shiga toxin protein synthesis inhibition reporter | 290,000 tested, 9.2% active; in the data active means inhibition mostly above about 28%, no sharp cut-off; inactive means mostly below about 43%; further: 0% is about no effect
Pf growth 96h: Primary qHTS for delayed death inhibitors of the malarial parasite plastid, 96 hour incubation; P. falciparum luciferase reporter growth, 96 h; 320,000 tested, 6.9% active; Potency, µM (top dose mostly 28.7 µM), for the others: at the top dose activity change, negative = inhibition, usual class: inhibitors; further: potency means the concentration at half of the fitted maximal effect; on the % scale 0 is the no-effect control and ±100 the full control effect
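Parasite growth measured via integrated firefly luciferase reporter in P. falciparum. Infected erythrocytes at 2% hematocrit, 0.05% parasitemia final were treated 96 hours at 37 C under 5% CO2, and luminescence was read.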
SARS PLpro yeast: qHTS of Yeast-based Assay for SARS-CoV PLP | S. cerevisiae expressing SARS-CoV PLpro, growth rescue | Potency, µM (highest dose often 32.9 µM), for the others: at the highest dose activity, positive = growth rescue, most hits filed as activators | 330,000 tested, 0.19% active | AID 485353, 2010; calls by dose curve; further: potency means the concentration at half of the fitted maximal effect; 0% is about no effect; nearly all actives have a fitted effect of over 55% in size
NS1 inh: qHTS Assay for Inhibitors of Influenza NS1 Protein Function | Potency, µM (series often up to 46.1 µM), for the others: at the highest dose activity, positive = more growth | 270,000 tested, 0.4% active; calls by dose curve; further: potency means the concentration at half of the fitted maximal effect; actives are rising curves; nearly all actives have a fitted effect of over 50% in size
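In this qHTS, NS1 from influenza A is expressed in budding yeast, where it slows growth. Cells are switched from glucose to 2% galactose medium (pH 6.0, -URA), treated with compound, and growth recovery is read at OD600.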
Pf growth 48h: Primary qHTS for delayed death inhibitors of the malarial parasite plastid, 48 hour incubation; P. falciparum luciferase growth in erythrocytes, 48 h; Potency, µM (highest dose often 28.7 µM), for inactives: top-dose activity change, negative = inhibition, most hits filed as inhibitors; 310,000 tested, 5.9% active; AID 504832, 2011; further: potency means the concentration at half of the fitted maximal effect; on the % scale 0 is the no-effect control and ±100 the full control effect
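Here the parasites carry a stable luciferase gene and grow inside erythrocytes in Albumax-based RPMI medium with compound for one erythrocytic cycle. Activity is scored as loss of luminescent signal.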
* hit, by the source's call; i = inactive; ? = inconclusive; . = no result given; [ ] = dose if it differs, or a comment. Unless noted, the call rests on the fitted dose curve; in most records, active means well fitted inhibition curve with a large enough effect; inconclusive means small, poorly fitted or top-dose-only effect, or another doubt; inactive means no such curve, though single readings can be large or run the other way.

SMILES	CHX counter	Shiga inhibitor	Pf growth 96h	SARS PLpro yeast	NS1 inh	Pf growth 48h
c1ccc(Cn2nnnc2C(c2ccncc2)N2CCOCC2)cc1 (stereo not given)	-2	-6	0.74µM*	6%	-3%	15%
O=C(COC(=O)C1(c2ccc(F)cc2)CCCC1)N1CCc2ccccc21	1	-7	?	-4%	5%	?
Cc1cc(C)n(-c2nc(NCCO)c3c4c(sc3n2)CCCC4)n1	24*	26	-8%	-10%	-97%	?
O=C(CSCc1cc(=O)n2ccsc2n1)Nc1ccccc1	8	-11	?	2%	-8%	16%
CN1/C(=C\C(=S)NC(=O)c2cccc(Br)c2)C(C)(C)c2ccccc21	6	2	12µM*	10%	26%	?
C=CCn1c(SCC(=O)Nc2cccc3ccccc23)nnc1-c1cnccn1	-5	-9	?	0%	4%	?
Cc1cccc(OCCCC(=O)Nc2ccc(S(=O)(=O)Nc3ncccn3)cc2)c1C	1	-3	2.1µM*	2%	19%	6%
COc1ccc(NC(=O)C2CCN(S(=O)(=O)c3ccc4c(c3)NC(=O)C(C)S4)CC2)cc1 (stereo not given)	-2	-8	-13%	-4%	6%	9.3µM*
CC(c1nnc(SCC(=O)c2c(N)n(C3CC3)c(=O)[nH]c2=O)n1-c1ccc(F)cc1)N(C)C (stereo not given)	.	.	?	-1%	.	1%
NC(=O)c1ccc(N=Cc2ccc([N+](=O)[O-])s2)cc1	1	23	-2%	-61%	-19%	-15%
COc1ccc(-c2cc(C(F)(F)F)nc(SCCC(=O)NCc3ccccc3)n2)cc1	-2	-8	.	14%	3%	15µM*
Cc1ccc(C)c(NC(=O)c2cnccn2)c1	-2	.	?	4%	4%	-6%
CN1C(=O)C2(Nc3ccccc3-c3nc4ccccc4n32)c2ccccc21 (stereo not given)	7	6	-8%	0%	-37%	8.3µM*
O=C(CNC(=O)c1ccccc1F)Nc1ccc2c(c1)CCC2	.	.	136%	-2%	.	134%
O=C(O)c1cc(N/N=C/C(Cl)=C/c2ccccc2)ccc1Cl	68*	183*	i	1%	.	i
CCc1nnc(NC(=O)c2c(OC)cccc2OC)s1	-2	10	-5%	2%	-13%	34%
CC(C)CCOC(=O)/C(=C/c1ccco1)NC(=O)/C=C/c1ccccc1	20*	51	4.1µM*	-14%	4%	?
CCc1nnc(N/N=C/c2ccc(-c3ccc([N+](=O)[O-])cc3)o2)n1N	12	-3	?	-8%	.	12µM*
Cc1occc1C(=O)NNC(=O)Nc1ccc(Cl)c(Cl)c1	13*	22	?	19%	-15%	9%
CCOc1ccc(NS(=O)(=O)c2c(C)nc3sc(CC)nn3c2=O)cc1	1	9	29%	0%	4%	3%
Cc1sc2nc3n(c(=O)c2c1C)Cc1ccccc1-3	34*	77*	-5%	-5%	-44%	63%
COc1ccc(C2c3cc(OC)c(OC)cc3CCN2C(=O)c2ccccc2Br)cc1OC (stereo not given)	-2	-10	?	-1%	15%	12µM*
COc1ccc(C)cc1NC(=O)C1CCCN(S(=O)(=O)c2cccnc2)C1 (stereo not given)	-2	-10	-27%	0%	7%	-15%
Cc1occc1C(=O)NNC(=O)COc1ccc(Br)cc1Br	14	50*	34%	-4%	-5%	11%
O=C(c1ccccc1)c1cc(F)c(N2CCOCC2)cc1Cl	15	23	9.3µM*	-17%	-55%	9%
SMILES	CHX counter	Shiga inhibitor	Pf growth 96h	SARS PLpro yeast	NS1 inh	Pf growth 48h
Cc1cc(C)c(NC(=O)C2CC3CCC2C3)c(C)c1 (stereo not given)	15*	33	25%	-1%	10%	10µM*
CC1(C(=O)OCC(=O)Nc2ccc3ccccc3c2)CC1(Cl)Cl (stereo not given)	37*	64*	42%	-15%	-3%	20%
Cc1ccc2nc(NS(C)(=O)=O)sc2c1	6	33	-9%[5.75 µM]	-1%	2%	27%
CCOc1ccccc1-c1nc(-c2cc3ccccc3nc2OC)no1	1	-1	?	-2%	0%	0%
CCN(CC(=O)Nc1c(F)cccc1F)C(=O)c1ccc(C#N)cc1	-3	13	4%	0%	1%	27%
CCN(C(=O)c1cc(Cl)ccc1OC)c1ccccc1C	7	-3	-3%	21%	-8%	?
CCCN(CCC)CCN1C(=O)C2C(C(=O)Nc3cccc(SC)c3)C3C=CC2(O3)C1C(=O)NC1CCCCC1 (stereo not given)	-4	-6	-28%	4%	-5%	3.7µM*
CCOc1ccc(-c2nc(N)ncc2-c2ccc(Cl)cc2)c(O)c1	3	1	?	-6%	15%	10µM*
O=C(O)CC(NS(=O)(=O)c1ccc2c(c1)OCCO2)c1ccccc1[N+](=O)[O-] (stereo not given)	.	.	.	14%	.	.
Oc1ccccc1/C=C/c1noc(-c2ccccc2O)n1	33*	70*	?	0%	0%	-42%
COc1ccc(NC(=O)Cc2nnc(SCC(=O)Nc3ccccc3)n2C)cc1	-5	4	174%	-2%	8%	10%
CCN1CCCc2cc(CN(CCN3CCOCC3)C(=S)Nc3ccc(OC)c(Cl)c3)ccc21	3	8	19µM*	2%	.	?
COC(=O)c1cccc(N(C(=O)c2ccco2)C(C(=O)NC2CCCC2)c2ccc(N3CCOCC3)cc2)c1 (stereo not given)	-3	-3	32%	-2%	-7%	10µM*
O=S(=O)(c1ccc(Cl)cc1)N1CCN(c2nc(-c3cccs3)nc3ccccc23)CC1	-3	14	1.5µM*	12%	11%	3.7µM*
Cc1nc2scc(C)n2c(=O)c1S(=O)(=O)Nc1ccc(N2CCOCC2)c(Cl)c1	6	-5	9.3µM*	-5%	0%	-5%
COc1ccccc1NC(=S)N1CCN(c2nc(-c3ccccc3)cs2)CC1	6	12	-8%	-2%	10%	-4%
Cc1cccc(OCCCN2C(=O)C(=O)c3cc(C)ccc32)c1	1	20	7%	-3%	-5%	-7%
Cc1ccc(C(=O)Nc2nc3ccc(S(C)(=O)=O)cc3s2)s1	70*	72	24%	1%	12%	65%
CCOC(=O)c1cc(C)sc1NC(=O)CSC1=NCCS1	-6	-21	9.3µM*	-1%	-21%	?
CCOC(=O)c1ccc(CSc2nnc(N)s2)cc1	39*	92*	-17%	-3%	-13%	63%
C[C@@H](CN1CCC(Cc2ccccc2)CC1)[C@@H](O)c1ccc(O)cc1	.	.	-14%	.	-10%	?
Cc1ccc(C(=O)C[n+]2ccc(Cc3ccccc3)cc2)cc1	-2	17	8.3µM*	-1%	.	?
CCOC(=O)N1CCN(C(=O)c2ccc(Cl)c(NC(=O)c3cccs3)c2)CC1	.	.	?	-1%	.	10µM*
